Compound activity: PubChem BioAssay, National Center for Advancing Translational Sciences (NCATS)
This is a sample that favours compounds with a hit; in the whole collection about 9.4% have one here.
NPC1 promoter act: qHTS Assay for NPC1 Promoter Activators | Potency, µM (doses to about 9.22 µM), hits mostly activators | Huh7 NPC1 promoter luciferase reporter, 24 h | AID 485313, 2010 | actives 2.4% (n = 320,000); further: nearly all actives have a fitted effect of over 60% in size
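Cells: Huh7 expressing luciferase under the NPC1 promoter, 1500/well. Seeded 2 h, compound added, incubated 24 h at 37 °C. Luciferase reagent, 10 min ambient, then luminescence.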
FLuc modulator: qHTS profiling assay for firefly luciferase inhibitor/activator using purifed enzyme and Km concentrations of substrates (counterscreen for miR-21 project) | Luciferin 4-monooxygenase (Photinus pyralis), P08659 | purified FLuc, Km substrates, luminescence inhibition | actives 6.9% (n = 360,000) | Potency, µM (series often up to 57.5 µM), usual class: inhibitors; further: nearly all actives have a fitted effect of over 55% in size
Target sequence (P08659 whole entry, looked up): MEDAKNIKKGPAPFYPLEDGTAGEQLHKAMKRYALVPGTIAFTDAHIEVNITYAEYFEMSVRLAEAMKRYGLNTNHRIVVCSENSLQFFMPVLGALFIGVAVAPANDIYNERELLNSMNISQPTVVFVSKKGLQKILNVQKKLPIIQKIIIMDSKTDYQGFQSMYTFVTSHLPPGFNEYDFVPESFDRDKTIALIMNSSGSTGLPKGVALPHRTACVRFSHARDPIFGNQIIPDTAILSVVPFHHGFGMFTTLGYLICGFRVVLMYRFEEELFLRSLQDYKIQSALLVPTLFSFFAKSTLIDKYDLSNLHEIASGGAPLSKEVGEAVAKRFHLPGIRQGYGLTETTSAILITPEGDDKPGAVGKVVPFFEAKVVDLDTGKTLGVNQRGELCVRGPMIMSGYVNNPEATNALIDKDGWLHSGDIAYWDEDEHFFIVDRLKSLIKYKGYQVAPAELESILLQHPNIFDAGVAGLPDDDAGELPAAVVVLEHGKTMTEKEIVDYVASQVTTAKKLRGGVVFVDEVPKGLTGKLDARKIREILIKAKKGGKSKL
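Biochemical qHTS of compounds, final roughly 60 µM downward over six points, against 10 nM purified firefly luciferase using Km concentrations of substrates (10 uM D-luciferin, 10 uM ATP) in Tris acetate pH 7.5 buffer; luminescence output.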
SMN2 splice up: qHTS Assay for Enhancers of SMN2 Splice Variant Expression | HEK293 SMN2-luciferase splicing reporter, luminescence, 30-36 h | Potency, µM (series often up to 46.1 µM), hits mostly activators | actives 2.8% (n = 210,000) | AID 1458, 2008; further: nearly all actives have a fitted effect of over 55% in size
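HEK293 cells carry an SMN2 minigene-luciferase reporter in which exon 7 inclusion puts luciferase in frame. Cells were seeded at 2000 cells/well, attached for 10-12 hours, then exposed to compounds for 30-36 hours at 37C before ONE-Glo luminescence.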
ELG1 genotoxic: qHTS screen for small molecules that induce genotoxicity in human embryonic kidney (HEK293T) cells expressing luciferase-tagged ELG1. AID 504466, 2011. HEK293T ELG1-luciferase reporter, luminescence, 16 h. Potency, µM (top dose mostly 46 µM), usual class: activators. actives 1.3% (n = 330,000); further: nearly all actives have a fitted effect of over 60% in size
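ELG1-luciferase HEK293T cells, 2,000/well; compound pinned in; 16 hr, 37 °C, 5% CO2; ONE-Glo, 30 min RT; luminescence on CCD imager.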
ELG1 DNA repair: qHTS screen for small molecules that inhibit ELG1-dependent DNA repair in human embryonic kidney (HEK293T) cells expressing luciferase-tagged ELG1 | HEK293T ELG1-luciferase reporter, luminescence, 16 h; DNA damage induced by 5-fluorouridine | Potency, µM (doses to about 46.1 µM), most hits filed as inhibitors | actives 2.3% (n = 330,000); further: nearly all actives have a fitted effect of over 55% in size
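DMSO vehicle served as the neutral condition. Each well held 2,000 cells given 5-fluorouridine plus compound; after 16 hr at 37 °C/5% CO2, ONE-Glo was added and luciferase measured 30 min later.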
Rab9 prom act: qHTS Assay for Rab9 Promoter Activators; Huh7 Rab9 promoter-luciferase reporter, luminescence, 24 h; Potency, µM (top dose mostly 9.22 µM), usual class: activators; actives 2.8% (n = 320,000); further: nearly all actives have a fitted effect of over 60% in size
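Huh7 cells stably carrying Rab9 promoter–luciferase reporter, plated 1500 cells/well, compound added after 2 h and incubated 24 h at 37 °C; luciferase luminescence then read after 10 min with detection reagent.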
Hits are given with their value; n = inactive; u = inconclusive; x = no result shown; [ ] = remark or other dose. The call rests on the fitted dose curve; in most records, active means well fitted curve in the direction sought with a large enough effect; inconclusive means small, poorly fitted or top-dose-only effect, or another doubt; inactive means no such curve, though single readings can be large; an effect the other way counts as inactive or inconclusive.

SMILES	NPC1 promoter act	FLuc modulator	SMN2 splice up	ELG1 genotoxic	ELG1 DNA repair	Rab9 prom act
Cc1ccccc1Nc1cc(C(=O)NC2CCC(C)CC2)c2ccccc2n1 (centres undefined)	x	n	n	x	x	x
CC(=O)c1cccc(NC(=O)N2CCC(c3ccc(C)cc3)C2)c1 (centres undefined)	u	17µM	x	n	n	n
CC(/C=N/NC(=O)c1cccnc1)=C\c1ccccc1	u	13.5µM	x	u	u	u
CCOC(=O)C1CCN(C(=O)CNC(=O)c2nn(-c3ccc(OC)cc3OC)c(=O)c3ccccc23)CC1	n	9.53µM	x	n	u	n
CN(C(=O)CSc1nc(C2CCCC2)nc2c1c(=O)n(C)c(=O)n2C)c1ccccc1	x	n	x	x	x	x
Cc1ccc(CNC(=O)Cn2c(=O)n(-c3ccc(C)c(F)c3)c(=O)c3sc4ccccc4c32)cc1	x	n	n	x	x	x
COc1ccc(-c2nnn3c2nc(NCCc2ccc(OC)c(OC)c2)c2ccccc23)cc1	x	n	n	x	x	x
COC(=O)CCC(=O)COc1ccc(OC)cc1C#N	u	u	x	u	u	2.51µM
Cc1ccc(N(CC(=O)N2CCN(c3cccc(C)c3C)CC2)S(=O)(=O)c2c(C)nn(C)c2C)cc1	x	n	n	x	x	x
N#Cc1ccc(-c2csc(N3CCC(C(N)=O)CC3)n2)cc1	x	n	x	x	x	x
O=C(COc1ccc(Br)cc1CO)Nc1ccc(S(=O)(=O)N2CCCCC2)cc1	n	n	x	n	18.3µM	n
COc1ccc(C(=O)N(Cc2ccc(C(C)C)cc2)C2CCS(=O)(=O)C2)cc1 (centres undefined)	x	n	n	x	x	x
O=C(Nc1c(F)cccc1F)c1cnc(N2CCN(c3ccccn3)CC2)c2ccccc12	n	n	n	n	18µM	n
COc1ccc(C(=O)NNC2=Nc3cccc4cccc2c34)cc1	n	n	n	n	n	n
COC(=O)c1c(NC(=O)c2ccc(C(C)(C)C)cc2)sc2c1CCC(C)C2 (centres undefined)	x	n	n	x	x	x
O=C(Nc1ccc(Cl)cc1)Nc1ccccn1	2.8µM	5.4µM	x	u	u	2.2µM
COc1cc2c(cc1OC)n(CC(=O)c1cc(C)ccc1C)c(=O)n1nc(CCn3nc(C)cc3C)nc21	x	n	x	x	x	x
CCCCCC(=O)/C=C/[C@@H]1[C@@H](C/C=C\CCCC(=O)O)[C@@H](O)C[C@H]1O	x	x	n	x	x	x
CN1/C(=C\C(=O)c2cccc(S(=O)(=O)N3CCCCC3)c2)C(C)(C)c2ccccc21	n	n	n	n	18µM	n
COC(=O)[C@H]1C[C@H]2CC[C@H](O)C[C@H]2N1Cc1c(F)cccc1Cl	x	x	n	x	x	x
COc1cc(OC)cc(C(=O)Nc2nc(-c3ccccc3)c(-c3ccccc3)o2)c1	n	n	n	n	13µM	n
Cc1ccc(C)c(NC(=O)CN2C(=O)c3cccc4cccc2c34)c1	x	n	n	x	x	x
Cc1ccc(C)c(C(=O)CSc2nc(-c3ccccc3)nc3c2CCCC3)c1	x	n	n	x	x	x
O=C(/C=C/c1cccc(O)c1)c1cccnc1	n	n	x	n	n	n
CCCN(C(=O)c1sc2nc3n(c(=O)c2c1C)CCCC3)c1ccccc1C	x	n	x	x	x	x
SMILES	NPC1 promoter act	FLuc modulator	SMN2 splice up	ELG1 genotoxic	ELG1 DNA repair	Rab9 prom act
O=C(CCCN1C(=O)S/C(=C/C=C/c2ccccc2)C1=O)Nc1ccc(C(=O)O)cc1	n	n	x	n	n	n
CCn1cc2nc(SCC(=O)Nc3ccc(OC)c(OC)c3)n(Cc3ccc(OC)cc3)c(=O)c2n1	n	17µM	x	n	n	n
Cc1ccc(-c2nnc(NC(=O)c3ccco3)o2)c(C)c1	u	2.7µM	x	n	u	u
CC1CC(=O)Nc2ccccc2N1C(=O)Cn1cnc2ccccc2c1=O (centres undefined)	n	n	x	n	n	n
CCC1CCC(NC(=O)Nc2cccc(OC)c2)CC1 (centres undefined)	4µM	4.8µM	x	u	u	1.3µM
Cc1ccc(CSCC(=O)Nc2ccccc2C(=O)O)cc1	3.5µM	12µM	x	n	u	2.8µM
CC1=NN(C(N)=S)C(=O)C1N=Nc1cccc([N+](=O)[O-])c1 (centres undefined)	3.5µM	12µM	x	n	u	u
O=C(N/N=C/c1ccc(Cl)cc1)c1cc2c(s1)-c1ccccc1CC2	n	n	n	n	n	n
Cc1ccc(O)c(N=Nc2ccccc2)n1	18.4µM	x	u	x	x	20.6µM
Cc1c(C(=O)N(Cc2ccccc2F)C2CCS(=O)(=O)C2)oc2ccc(F)cc12 (centres undefined)	x	n	n	x	x	x
O=C(NNC(=O)c1ccccc1O)c1ccc(Cl)cc1	u	9.5µM	n	u	u	u
Cc1ccc(SCc2nc3ccccc3n2CC(=O)Nc2ccc(Cl)cc2)cc1	n	u	n	n	7.3µM	n
COc1cc(S(=O)(=O)N2CCOCC2)ccc1NC(=O)COC(=O)CC12CC3CC(CC(C3)C1)C2	n	n	n	n	18.4µM	n
O=C(C1CCCCC1)N(CCN1CCN(c2ccccc2CO)CC1)c1ccccn1	x	x	n	x	x	x
CCOc1ccc(C(=O)NC(C(=O)NCC2CCCO2)C(C)C)cc1 (centres undefined)	n	n	x	n	23.1µM	n
CC(/C=N/N1CCN(c2ccccc2)CC1)=C\c1ccco1	2µM	2.39µM	14.1µM	u	u	u
COc1ccc(C)cc1NC(=O)COCc1cc(-c2ccc(F)cc2)on1	x	n	x	x	x	x
COc1ccc(CCNC(=S)N2CCC(C(=O)c3ccc(F)cc3)CC2)cc1OC	n	n	n	n	9.2µM	n
N#Cc1ccccc1OCC(=O)NC(=O)NCc1ccco1	u	19µM	x	u	u	u
COc1ccc(NC(=O)CSc2nnnn2C)cc1	n	n	x	n	u	n
CCOc1cc(-c2ccc(OC(=O)c3ccc(Cl)cc3)c(OC)c2)cc(=O)c2c(C)oc(C)c12	x	n	x	x	x	x
COc1ccc(CNC(=O)Cn2nc(N3CCN(c4ccccc4)CC3)ccc2=O)c(OC)c1	x	n	x	x	x	x
COCc1c(C(=O)N2CCN(Cc3nc4ccccc4s3)CC2)oc2ccccc12	n	u	x	n	n	n
O=C(Nc1ccc(Cl)cc1)c1cccs1	x	12µM	n	x	x	x
NC1=N[C@H](c2ccc(Cl)cc2)N(c2ccc(S(=O)(=O)Nc3ncccn3)cc2)C(N)=N1	x	x	n[9.22 µM]	x	x	x
O=C(CCCCCNc1nc(=S)[nH]c2ccccc12)NCCc1ccc(Cl)cc1	n	n	n	n	n	n
